# Screening results deposited in PubChem by National Center for Advancing Translational Sciences (NCATS).
# TRb SRC2 PPI = disrupts binding of human TR beta to SRC2 | Potency, µM (titrated, usually from 106 µM), without a hit: at the highest dose activity change, negative = inhibition, most hits filed as inhibitors | P10828 | 280,000 compounds, 0.065% hits | AID 1469 | TRbeta-SRC2 peptide binding, fluorescence polarization; receptor liganded with 1 µM T3;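 also: potency is read from the fitted curve at half-maximal effect; plate controls were bound peptide for no effect and peptide without receptor for full effect; nearly all actives have a fitted effect of over 50% in size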
# Target sequence (P10828 whole entry, looked up): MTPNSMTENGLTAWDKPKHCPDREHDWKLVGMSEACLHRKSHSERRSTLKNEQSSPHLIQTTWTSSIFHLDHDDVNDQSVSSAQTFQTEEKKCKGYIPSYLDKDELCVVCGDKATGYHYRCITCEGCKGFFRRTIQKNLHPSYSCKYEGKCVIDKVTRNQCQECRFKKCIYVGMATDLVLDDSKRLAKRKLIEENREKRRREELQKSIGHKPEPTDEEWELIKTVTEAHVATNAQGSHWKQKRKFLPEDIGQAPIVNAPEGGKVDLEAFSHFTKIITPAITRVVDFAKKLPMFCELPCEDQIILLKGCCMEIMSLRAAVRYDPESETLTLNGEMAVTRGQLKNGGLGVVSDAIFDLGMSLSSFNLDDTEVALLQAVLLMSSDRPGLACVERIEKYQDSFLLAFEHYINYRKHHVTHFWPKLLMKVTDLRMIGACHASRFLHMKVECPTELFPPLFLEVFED
#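 Read-out is fluorescence polarization (555 nm excitation, 632 nm emission) of a Texas Red SRC2 coactivator peptide; loss of signal reflects blocked binding to human TRb ligand-binding domain in the presence of 1 uM T3.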
# Tau fluor counter = counter-screen for tau fibril formation inhibitors | 280,000 compounds, 0.93% hits | AID 1463 | Potency, µM (doses to about 57.7 µM), for the others: top-dose activity change, negative = decrease | tau K18 P301L Alexa594 fluorescence, heparin fibrillization; also: potency is read from the fitted curve at half-maximal effect; nearly all actives have a fitted effect of over 55% in size
#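 Human K18 P301L tau (15 uM unlabeled plus 0.24 uM Alexa 594-labeled, final) in 100 mM sodium acetate pH 7 was mixed with compound and 20 uM heparin and incubated 6 hr at 37 C.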
# PNC inhibitor = inhibitors of perinucleolar compartment assembly; PC3M PTB-GFP, PNC prevalence imaging, 16 h; active compounds read low; activity change (PNC), negative = inhibition, % at 10 µM; 140,000 compounds, 3.1% hits; AID 2417;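 active = readout at or below -70, meaning at least 70% loss of cells showing the perinucleolar compartment, a nuclear body marking cancer cells; inconclusive = readout between -30 and a set limit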;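 also: plate controls were DMSO wells for no effect and camptothecin positive control wells for full effect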
#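 Read-out is percentage of cells bearing a perinucleolar compartment, from automated 20x imaging of fixed, Hoechst-stained PC3M PTB-GFP cells. Cells were seeded 4 h, then exposed 16 h to compound (23 nl of library stock) in duplicate plates.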
# Tau ThT inhib = tau fibrillization inhibition (ThT binding); recombinant tau K18 P301L, heparin-induced fibrillization, ThT fluorescence; Potency, µM (series often up to 57.4 µM), for inactives: at the highest dose activity, negative = inhibition, usual class: inhibitors; 270,000 compounds, 2.1% hits; also: potency is read from the fitted curve at half-maximal effect; nearly all actives have a fitted effect of over 55% in size
# Target sequence (P10636 561-689 P618L limits assumed): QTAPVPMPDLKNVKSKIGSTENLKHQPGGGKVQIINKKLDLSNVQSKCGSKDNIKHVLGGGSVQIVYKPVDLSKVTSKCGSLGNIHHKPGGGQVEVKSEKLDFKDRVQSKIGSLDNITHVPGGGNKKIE
#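 ThT emission at 510 nm, taken 1 hr after adding 30 uM dye, quantifies aggregates formed when 20 uM heparin acts on human tau K18 P301L for 6 hr at 37 C.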
# Tau FP inhib = tau fibrillization inhibition (FP); AID 1468; 280,000 compounds, 0.39% hits; P10636; Potency, µM (highest dose often 57.7 µM), inactives show top-dose activity, negative = inhibition, hits mostly inhibitors; K18 P301L tau heparin fibrillization, Alexa594 FP, 6 h; also: potency is read from the fitted curve at half-maximal effect; nearly all actives have a fitted effect of over 55% in size
#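 Compound effects on tau fibrillization are measured by Alexa 594 fluorescence polarization (ex 555, em 632 nm). K18 P301L tau is used at 15 uM with 0.24 uM labeled tracer, and 20 uM heparin induces aggregation over 6 hr at 37 C.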
# TexasRed fluor = Texas Red fluorescence interference in TRb-SRC2 counter-screen | AID 1479 | TRb/SRC2 Texas Red total fluorescence interference | 280,000 compounds, 0.29% hits | Potency, µM (doses to about 106 µM), for inactives: at the highest dose fluorescence change, negative = quenching; active = well fitted curve in either direction with a large enough effect; inconclusive = small, poorly fitted or top-dose-only effect; also: potency is read from the fitted curve at half-maximal effect
#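 Human TRβ ligand-binding domain (0.6 uM) and Texas Red SRC2 peptide (20 nM) in Tris buffer with 1 uM T3 and 5% DMSO were incubated with pinned compound for 5 hr at ambient temperature. Total fluorescence was computed as S + 2P (555/632 nm).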
# An asterisk follows results filed as active; ? = inconclusive; . = no result given; [ ] = remark or other dose. Compounds with a hit are over-represented: about 4.6% of the library has one in this group of screens. Unless noted, calls follow the shape of the dose curve; as a rule, active = well fitted curve in the direction sought with a large enough effect; inconclusive = small, poorly fitted or top-dose-only effect, or another doubt; inactive = no such curve, though single readings can be large; an effect the other way counts as inactive or inconclusive. Unless noted, % is scaled to controls: 0 for no effect and ±100 for the full control effect.
SMILES,TRb SRC2 PPI,Tau fluor counter,PNC inhibitor,Tau ThT inhib,Tau FP inhib,TexasRed fluor
CCc1c(C)nc(SCC(=O)NNC(=O)Cc2ccc(OC)cc2)[nH]c1=O,4.4%,-13.7%,.,.,-8.5%,-1.3%
O=C1COc2ccc(C(=O)CSc3nnc(NCc4ccccc4)s3)cc2N1,-1.7%,-25.9%,.,?,-2.2%,1.0%
N#C/C(=N/Nc1ccc(S(=O)(=O)N2CCOCC2)cc1)C(N)=O,8.4%,-1.9%,.,-1.9%,-0.5%,-3.3%
CCCSc1nnc(NC(=O)Nc2ccc(C)cc2)s1,-4.6%,?,.,-6.3%,?,-0.5%
CC(C)n1c(=N)c(C(=O)NCc2ccccc2)cc2c(=O)n3ccccc3nc21,4.8%,-24.3%,.,-15.8%,-4.9%,-4.2%
O=[N+]([O-])c1cccc(Cl)c1N1CCOCC1,-1.4%,6.6%,-12.1,-1.8%,-3.5%,-1.3%
O=C(NCCc1ccccc1)c1ccc2nc(-c3ccco3)c(-c3ccco3)nc2c1,9.2%,?,-11.0,7.08µM*,?,28.2µM*[quencher]
COc1ccc(/C=C/C(=O)c2ccc(O)cc2)cc1COc1ccc(F)cc1,1.5%,-3.7%,?,-13.0%,6.8%,0.1%
COc1ccc(C(c2c(C)[nH]n(C(N)=S)c2=O)C(C#N)C#N)cc1 (stereo not drawn),-6.0%,-26.2%,?,?,?,-0.6%
O=C(CS(=O)c1ccccc1[N+](=O)[O-])Oc1ccc(Br)cc1 (stereo not drawn),-3.8%,?,.,?,?,-4.0%
Cc1ccc(-c2nc(N=Nc3ccc(O)cc3)n[nH]2)cc1,-3.0%,-27.4%,?,2.51µM*,-1.9%,-2.9%
COCCCn1c(SCc2nnc(-c3ccc(OC)c(OC)c3)o2)nc2ccccc2c1=O,-6.4%,-4.7%,-100.0*,-6.1%,-3.2%,-4.9%
CCOc1ccc(N(C)S(=O)(=O)c2ccc3[nH]cc(C(=O)NCCOC)c(=O)c3c2)cc1,0.5%,?,.,-2.7%,?,-1.4%
CCOc1ccc2nc3sc(C(=O)N4CCOCC4)c(N)c3cc2c1,0.4%,?,.,7.08µM*,?,-0.1%
COc1ccc(C(=O)NCc2nnc(SCC(=O)Nc3cccc(F)c3)o2)cc1,6.8%,-6.7%,.,-0.3%,-6.2%,2.3%
Cc1ccc(N=Nc2c(N)[nH]n3c(=O)cc(-c4ccccc4)nc23)cc1,-10.4%,?,-29.9,3.16µM*,1.5%,-5.7%
COc1ccc(OC)c(NC(=O)Nc2nnc(N3CCC(C)CC3)s2)c1,6.0%,?,47.2,?,8.7%,0.1%
CCSC1=NSC2=NC(=O)/C(=C\c3coc4ccccc4c3=O)C(=N)N12,18.1%,?,?,25.1µM*,-4.0%,-17.5%
Oc1cccc(C=NCc2ccccc2)c1O,?,?,-7.3,7.94µM*,?,-3.8%
O=Nc1c(-c2c(O)[nH]c3cc(Br)ccc23)[nH]c2ccccc12,7.6%,8.91µM*[quencher],.,2.24µM*,?,-3.9%
CSc1nc(O)c(/C=C2\C=Nc3ccccc32)[nH]1,-11.0%,-5.0%,-3.8,1.3%,6.6%,-3.2%
NC(=Nc1ccc(N)cc1)C(N)=Nc1ccc(N)cc1,5.9%,?,.,8.91µM*,?,-3.1%
CCOC(=O)CN1C(=O)C(O)=C(C(C)=O)C1c1ccc(F)cc1 (stereo not drawn),10.3%,-0.3%,21.3,-3.8%,-5.2%,0.8%
CCOc1ccccc1C1CC(=O)Nc2cc3c(cc21)OCCO3 (stereo not drawn),3.5%,-8.0%,-86.2*,-11.9%,12.8%,-1.2%
N#Cc1cccc(-n2nnnc2-c2ccccn2)c1,5.3%,14.1µM*[quencher],-19.3,6.31µM*,-1.8%,-12.4%
SMILES,TRb SRC2 PPI,Tau fluor counter,PNC inhibitor,Tau ThT inhib,Tau FP inhib,TexasRed fluor
CCc1ccc(-n2nnnc2SCC(=O)NNC(=O)c2ccco2)cc1,-14.9%,1.0%,124.7,-3.4%,1.1%,-0.2%
Cc1ccc2oc(C(=O)Nc3ccc(S(=O)(=O)N(C)c4ccccc4)cc3)cc(=O)c2c1,-10.1%,?,.,-5.8%,?,100µM*[quencher]
CC(C)OCCCNc1ncnc2c1[nH]c1ccccc12,-5.4%,-4.9%,-96.5*,2.3%,10.1%,0.9%
CCOC(=O)c1cccc(NC(=O)c2ccc3nc(C(C)C)oc3c2)c1,9.1%,-25.7%,.,?,-8.0%,-27.8%
COC(=O)/C=C1\S/C(=N/NC(=O)c2ccccc2)NC1=O,-10.0%,-2.5%,-18.2,?,?,-4.0%
COC/C=C/C1=CC2=CC(=O)C(C)(OC(=O)c3ccco3)C(=O)C2=CO1 (stereo not drawn),-8.4%,?,.,25.1µM*,?,3.1%
NS(=O)(=O)c1ccc(N/N=C/c2ccccn2)c([N+](=O)[O-])c1,-4.5%,0.5%,.,?,10.0%,-3.8%
Cc1cccc(Cn2cc(C(=O)Nc3ccc(F)c(C(F)(F)F)c3)ccc2=O)c1,-3.1%,?,.,19.9%,25.1µM*,1.0%
CCOc1ccc(NC(=O)CCC(=O)NNC(=O)Nc2cccc(Cl)c2)cc1,0.5%,7.4%,.,3.4%,-4.4%,0.6%
CC1=CC(c2ccccc2)n2nc(N3C(=O)CCC3=O)nc2N1 (stereo not drawn),-5.9%,-1.8%,-94.1*,-6.5%,-0.6%,1.1%
Oc1ccc(/C=C\c2cc(O)cc(O)c2)cc1,1.0%,14.1µM*[quencher],.,14.1µM*,10.0%,-13.5%
CCOc1ccc(Nc2nc(N)c(C(=O)c3ccccc3Cl)s2)cc1,-1.7%,15.8µM*[quencher],.,?,2.7%,-1.9%
COc1cccc(-c2ccc3c(N)c(C(=O)Nc4ccc(C)c(F)c4)sc3n2)c1,9.0%,?,.,?,-3.5%,-2.2%
O=C1C2C(C(=O)N1/N=C/c1cc([N+](=O)[O-])c(O)cc1O)C1C=CC2C12CC2 (stereo not drawn),-3.0%,-14.1%,.,?,-12.1%,-11.0%
C=CCc1cccc(CNc2nc3ccccc3n2CCC)c1O,2.8%,14.1µM*[quencher],11.8,-16.0%,13.2%,-4.6%
O=C(NCCSc1c(-c2ccc(Cl)cc2)[nH]c2ccccc12)c1ccc(S(=O)(=O)N2CCOCC2)cc1,0.7%,3.98µM*[quencher],.,-6.4%,-13.9%,-2.5%
Cc1cc(N2CCCCC2)nc2ccc(NC(=O)c3cccc(Cl)c3)cc12,-4.9%,14.1µM*[quencher],.,10µM*,?,-3.2%
O=C1C=C(O)c2c(O)cccc2C1=O,-4.5%,-9.5%,.,?,-3.7%,-11.0%
O=C(Cc1cccs1)NC1C(=O)N2C(C(=O)[O-])=C(C[n+]3ccccc3)CSC12 (stereo not drawn),8.0%,-23.8%,.,15.8µM*,?,1.5%
O=C(COC(=O)Cc1ccsc1)NCC1CCCCC1,-1.6%,-6.5%,-89.7*,0.0%,?,-0.3%
